From PubChem BioAssay (NCI)
The panel holds about 83,000 compounds, 20% with a hit somewhere; the sample as a whole holds those more often.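 Single-concentration screen, 48 h exposure, 96-well plates. Endpoint: percent growth. Below 10 = active.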 A number with no mark means an inactive call. Activity calls are given as the source filed them.

Test system: UACC-62 melanoma
Assay: NCI-60 one-dose screen, 48 h (100 = growth as untreated, 0 = no growth, -100 = all killed)
Settings: 10 µM unless noted

Row | Structure (SMILES) | growth
1 | CC(=O)CCC(=O)OCc1cc(=O)c(O)co1 | 103%
2 | O=C(c1nc2ccccc2[nH]1)C1C(c2ccc(Cl)cc2)C2CC3CCCC[C@H]3N2[C@@]12C(=O)Nc1cc(Cl)ccc12 (stereo partly specified) | 59.3%
3 | COc1cccc(-c2nc3occn3c2-c2ccnc(NCCNS(=O)(=O)c3cccc4ccccc34)n2)c1 | 93.7%
4 | COc1cc(-c2n/c(=C\c3c(O)[nH]c4ccc(Cl)cc34)cc3c2=Nc2ccccc2-3)ccc1F | 46.5%
5 | NNC(=O)c1ccc(-n2nc(-c3ccccc3)c3ccccc32)cc1 | 80.7%
6 | O=C1Nc2cc(-c3cccc(O)c3)ccc2/C1=C/c1ccc[nH]1 | 24.1%
7 | COc1cccc(/C=N/NC(=O)c2cnn3c2NC(c2ccccc2)C3)c1Oc1ccccc1 (stereo unspecified) | 62.3%
8 | S=c1cc(S)c2cc(Br)ccc2[nH]1 | 83.4%
9 | O=C(NCCc1ccccc1)Nc1ccc2cc3ccc(NC(=O)NCCc4ccccc4)cc3nc2c1 | -51.2% (active)
10 | CCN(CC)CCCC(C)Nc1cc(O)cc2cccnc12 (stereo unspecified) | 94.4%
11 | CCOC(=O)C1=C(C)NC(SCc2cc(=O)oc3ccc(F)cc23)=N[C@@H]1c1cccc2ccccc12 | 86%
12 | COc1ccc(C(=O)c2cc(OC)c(OC)c(OC)c2)cc1O | 45.2%
13 | CCCOC(=O)N[C@H]1CCc2c(Cl)c(OC)c(OC)c(OC)c2-c2ccc(SC)c(=O)cc21 | 30.9%
14 | Cc1ccc(/C=N/NC(=O)CSc2nc3ccccc3c(=O)n2Cc2ccc(S(N)(=O)=O)cc2)cc1 | 78.1%
15 | O=C(CCN1CCCC1)Nc1ccc2c(NCCCCc3ccccc3)c3ccccc3nc2c1 | 65.2%
16 | CSc1nc2sc3cccc(Cl)c3n2c(=N)c1C#N | 90%
17 | C#CCNC(=O)c1cccc2c1cc(C)n2-c1nc2c(c(NCc3ccccc3)n1)CCCC2 | -60.6% (active)
18 | Cc1ccc(S(=O)(=O)NNC(=O)/C(=C\c2ccc(Cl)cc2)c2nc3ccccc3s2)cc1 | 80.7%
19 | O=[N+]([O-])CC(c1ccccc1)c1c[nH]c2ccccc12 (stereo unspecified) | 35%

Row | Structure (SMILES) | growth
20 | Nc1nc(Nc2ccccc2SSc2ccccc2Nc2nc(N)nc(-c3ccc(C(F)(F)F)cc3)n2)nc(-c2ccc(C(F)(F)F)cc2)n1 | 68.3%
21 | CCCCCC(=O)Oc1ccc(/C(=C(\C)c2ccccc2)c2ccc(OCCN3CCCCC3)cc2)cc1 | 91%
22 | C/C(=N\Nc1cc(C)nc2ccc(Br)cc12)c1ccc([N+](=O)[O-])cc1 | 89.6%
23 | COc1cccc(-c2ccc3c(c2)NC(=O)/C3=C\c2ccc[nH]2)c1 | 44.3%
24 | CCC(=O)Oc1ccc(/C(=C(\C)c2ccccc2)c2ccc(OCCN3CCCCC3)cc2)cc1 | 88.5%
25 | COc1cc(CC(=O)c2ccc(O)c(OC)c2)ccc1O | 94.8%
26 | Brc1ccc2[nH]cc(-c3cncn3CCc3ccccc3)c2c1 | 52.9%
27 | CCNC(=O)Oc1ccc(/C(=C(\C)c2ccccc2)c2ccc(OCCCN(C)C)cc2)cc1 | 76.1%
28 | O=C(/C=C/c1ccc(F)cc1)c1ccc(NC(=O)N2CCN(c3cc4c(cc3F)c(=O)c(C(=O)O)cn4C3CC3)CC2)cc1 | 78.2%
29 | O=S(=O)(NCCNc1nccc(-c2c(-c3cccc(O)c3)nc3occn23)n1)c1ccccc1 | 8.22% (active)
30 | COc1ccc(C(=O)c2cc(C)c(OC)c(C)c2)c(OC)c1N(C(=O)CCl)C(=O)CCl | 24.5%
31 | O=C(/C=C/c1ccc[nH]1)c1ccc(-n2ccc(C(F)(F)F)n2)c(F)c1 | 84.9%
32 | COc1ccc(C(=O)C2C(C#N)C(C#N)C3c4ccccc4C=CN23)cc1 (stereo unspecified) | 63%
33 | c1ccc(-c2cn3c(ccc4ccccc43)n2)cc1 | 43.5%
34 | CNC(=O)c1cccc(Cn2nc(C)c(NC(=O)c3ccc(COc4ccc(C(F)(F)F)cc4C)cc3)c2C)n1 | 63%
35 | COc1ccc(OC)c(-c2cc(-c3ccc(Cl)cc3)c3c(N)c(C(=O)c4ccc(Cl)cc4)sc3n2)c1 | 92.2%
36 | CCCOc1ccc(/C=N/Nc2cc(C)nc3ccc(Cl)cc23)cc1 | 88.6%
37 | O=C(Cc1ccccc1)NNc1nc(Cl)nc(N2CCN(C(c3ccccc3)c3ccccc3)CC2)n1 | 91.9%
38 | C#CCNC(=O)[C@H](Cc1ccccc1)NC(=O)[C@]12CC[C@@H](C(=C)C)[C@@H]1[C@H]1CC[C@@H]3[C@@]4(C)CCC(=O)C(C)(C)[C@@H]4CC[C@@]3(C)[C@]1(C)CC2 | 59.5%

Test system: LOX IMVI melanoma
Assay: as above
Settings: 10 µM unless noted

Row | Structure (SMILES) | growth
39 | CC(=O)CCC(=O)OCc1cc(=O)c(O)co1 | 94.6%
40 | O=C(c1nc2ccccc2[nH]1)C1C(c2ccc(Cl)cc2)C2CC3CCCC[C@H]3N2[C@@]12C(=O)Nc1cc(Cl)ccc12 (stereo partly specified) | 35%
41 | COc1cccc(-c2nc3occn3c2-c2ccnc(NCCNS(=O)(=O)c3cccc4ccccc34)n2)c1 | 102%
42 | COc1cc(-c2n/c(=C\c3c(O)[nH]c4ccc(Cl)cc34)cc3c2=Nc2ccccc2-3)ccc1F | 0.0846% (active)
43 | NNC(=O)c1ccc(-n2nc(-c3ccccc3)c3ccccc32)cc1 | 68.2%
44 | O=C1Nc2cc(-c3cccc(O)c3)ccc2/C1=C/c1ccc[nH]1 | 7.66% (active)
45 | COc1cccc(/C=N/NC(=O)c2cnn3c2NC(c2ccccc2)C3)c1Oc1ccccc1 (stereo unspecified) | 84.5%
46 | S=c1cc(S)c2cc(Br)ccc2[nH]1 | 95.9%
47 | O=C(NCCc1ccccc1)Nc1ccc2cc3ccc(NC(=O)NCCc4ccccc4)cc3nc2c1 | -79.8% (active)
48 | CCN(CC)CCCC(C)Nc1cc(O)cc2cccnc12 (stereo unspecified) | 88.7%
49 | CCOC(=O)C1=C(C)NC(SCc2cc(=O)oc3ccc(F)cc23)=N[C@@H]1c1cccc2ccccc12 | 99.9%
50 | COc1ccc(C(=O)c2cc(OC)c(OC)c(OC)c2)cc1O | 15.4%
51 | CCCOC(=O)N[C@H]1CCc2c(Cl)c(OC)c(OC)c(OC)c2-c2ccc(SC)c(=O)cc21 | 10.7%
52 | Cc1ccc(/C=N/NC(=O)CSc2nc3ccccc3c(=O)n2Cc2ccc(S(N)(=O)=O)cc2)cc1 | 82.9%
53 | O=C(CCN1CCCC1)Nc1ccc2c(NCCCCc3ccccc3)c3ccccc3nc2c1 | -89.3% (active)
54 | CSc1nc2sc3cccc(Cl)c3n2c(=N)c1C#N | 93.7%
55 | C#CCNC(=O)c1cccc2c1cc(C)n2-c1nc2c(c(NCc3ccccc3)n1)CCCC2 | -86.6% (active)
56 | Cc1ccc(S(=O)(=O)NNC(=O)/C(=C\c2ccc(Cl)cc2)c2nc3ccccc3s2)cc1 | 90.5%
57 | O=[N+]([O-])CC(c1ccccc1)c1c[nH]c2ccccc12 (stereo unspecified) | 45.5%

Row | Structure (SMILES) | growth
58 | Nc1nc(Nc2ccccc2SSc2ccccc2Nc2nc(N)nc(-c3ccc(C(F)(F)F)cc3)n2)nc(-c2ccc(C(F)(F)F)cc2)n1 | 27.5%
59 | CCCCCC(=O)Oc1ccc(/C(=C(\C)c2ccccc2)c2ccc(OCCN3CCCCC3)cc2)cc1 | 84%
60 | C/C(=N\Nc1cc(C)nc2ccc(Br)cc12)c1ccc([N+](=O)[O-])cc1 | -29.9% (active)
61 | COc1cccc(-c2ccc3c(c2)NC(=O)/C3=C\c2ccc[nH]2)c1 | 50.5%
62 | CCC(=O)Oc1ccc(/C(=C(\C)c2ccccc2)c2ccc(OCCN3CCCCC3)cc2)cc1 | 81%
63 | COc1cc(CC(=O)c2ccc(O)c(OC)c2)ccc1O | 96.7%
64 | Brc1ccc2[nH]cc(-c3cncn3CCc3ccccc3)c2c1 | 64.1%
65 | CCNC(=O)Oc1ccc(/C(=C(\C)c2ccccc2)c2ccc(OCCCN(C)C)cc2)cc1 | 67.1%
66 | O=C(/C=C/c1ccc(F)cc1)c1ccc(NC(=O)N2CCN(c3cc4c(cc3F)c(=O)c(C(=O)O)cn4C3CC3)CC2)cc1 | 83.7%
67 | O=S(=O)(NCCNc1nccc(-c2c(-c3cccc(O)c3)nc3occn23)n1)c1ccccc1 | 53.7%
68 | COc1ccc(C(=O)c2cc(C)c(OC)c(C)c2)c(OC)c1N(C(=O)CCl)C(=O)CCl | 14.1%
69 | O=C(/C=C/c1ccc[nH]1)c1ccc(-n2ccc(C(F)(F)F)n2)c(F)c1 | 97.7%
70 | COc1ccc(C(=O)C2C(C#N)C(C#N)C3c4ccccc4C=CN23)cc1 (stereo unspecified) | 87.8%
71 | c1ccc(-c2cn3c(ccc4ccccc43)n2)cc1 | 52.3%
72 | CNC(=O)c1cccc(Cn2nc(C)c(NC(=O)c3ccc(COc4ccc(C(F)(F)F)cc4C)cc3)c2C)n1 | 55.2%
73 | COc1ccc(OC)c(-c2cc(-c3ccc(Cl)cc3)c3c(N)c(C(=O)c4ccc(Cl)cc4)sc3n2)c1 | 98.3%
74 | CCCOc1ccc(/C=N/Nc2cc(C)nc3ccc(Cl)cc23)cc1 | -95.7% (active)
75 | O=C(Cc1ccccc1)NNc1nc(Cl)nc(N2CCN(C(c3ccccc3)c3ccccc3)CC2)n1 | 61.9%
76 | C#CCNC(=O)[C@H](Cc1ccccc1)NC(=O)[C@]12CC[C@@H](C(=C)C)[C@@H]1[C@H]1CC[C@@H]3[C@@]4(C)CCC(=O)C(C)(C)[C@@H]4CC[C@@]3(C)[C@]1(C)CC2 | 75.4%
